Measured values: PubChem BioAssay (NCATS)
Records with an inconclusive call do not appear. A number with no mark means an inactive call. Calls come from the whole dose curve; as a rule, active = well fitted activation curve with a large enough effect; inconclusive = small, poorly fitted or top-dose-only effect; inactive = no such curve, though single readings can be large or run the other way.

The compounds below were run against Cellular tumor antigen p53 (Homo sapiens) (UniProt P04637) (assay: Primary qHTS for small molecule compounds that upregulate eGFP-tagged delta133p53alpha (in N-terminal) cells. (AID 2060322;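 note: series mostly up to about 56 µM; 0% = DMSO vehicle and 100% = reference activator; nearly all actives have a fitted effect of over 75% in size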)). Conditions: NCI-H358 eGFP-delta133p53alpha fluorescence, 24 h; activation: active compounds read high.
In short: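 NCI-H358 cells pre-induced 24 h with 10 ng/ml doxycycline to express N-terminal eGFP-delta133p53alpha, then dosed 24 h at 37C without doxycycline; fixed, Hoechst-stained, GFP intensity by laser scanning cytometry, normalized to DMSO (0%) and 57.5 uM 5-azacytidine (100%).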

Sequence of Cellular tumor antigen p53 (Homo sapiens) (P04637 whole entry, looked up): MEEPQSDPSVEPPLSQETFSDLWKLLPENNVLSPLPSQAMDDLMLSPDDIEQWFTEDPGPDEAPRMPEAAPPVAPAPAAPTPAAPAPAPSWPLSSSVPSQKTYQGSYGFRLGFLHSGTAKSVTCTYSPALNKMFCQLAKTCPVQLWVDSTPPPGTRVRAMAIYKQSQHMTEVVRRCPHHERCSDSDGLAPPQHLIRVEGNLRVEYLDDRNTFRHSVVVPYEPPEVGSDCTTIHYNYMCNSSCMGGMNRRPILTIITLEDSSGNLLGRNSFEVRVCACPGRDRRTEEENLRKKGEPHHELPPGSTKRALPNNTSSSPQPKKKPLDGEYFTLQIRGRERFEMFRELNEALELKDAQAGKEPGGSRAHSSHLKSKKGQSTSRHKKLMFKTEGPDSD

SMILES | activation [%]
O=C1CC(c2ccc(Cl)cc2)CC(=O)N1 | -11.9
c1ccc(CCNc2nc(-c3ccccc3)cs2)cc1 | 20.1
CON=C(C(=O)N[C@@H]1C(=O)N2C(C(=O)OCOC(=O)C(C)(C)C)=C(C=Cc3scnc3C)CS[C@H]12)c1csc(N)n1 | -6.48
C/C=C1\[C@H]2C=C(C)C[C@]1(N)c1ccc(=O)[nH]c1C2 | 5.08
C[C@@H]1CCN(C(=O)CC#N)C[C@H]1N(C)c1ncnc2[nH]ccc12 | -11.8
CCNC(=O)CCCC=CC[C@@H]1[C@H](C=CC(O)CCc2ccccc2)[C@@H](O)C[C@@H]1O (stereo not given in full) | -2.33
O=C1C(CCC(O)c2ccc(F)cc2)C(c2ccc(O)cc2)N1c1ccc(F)cc1 (stereo not given) | -15.6
Cc1ccc(C(=O)C(=O)O)cc1C | -13
Cn1cc[nH]c1=S | -1.69
CCn1c(-c2nc3cc(C(=O)N4CCC[C@@H](N)C4)cc(OC)c3n2C)cc2ccccc21 | -14.5
CCOC(N)=O | -2.82
c1ccc2c(CC3=NCCN3)cccc2c1 | -10
COC(=O)[C@@H]1[C@H]2C[C@@H]3c4[nH]c5ccccc5c4CCN3C[C@@H]2CC[C@@H]1O | 21.4
CC1(C)O[C@@H]2[C@@H](CO[C@@]3(COS(N)(=O)=O)OC(C)(C)O[C@@H]23)O1 | -2.51
CCC[C@H](N[C@@H](C)C(=O)N1[C@H](C(=O)O)C[C@@H]2CCCC[C@@H]21)C(=O)OCC | -15.3
